Bioassay records from PubChem.
ABHD5 PLIN5 PPI = ABHD5-PLIN5 interaction inhibitors, primary screen, cell lysate, split luciferase complementation, luminescence. Split G. princeps luciferase complementation, 4 h. actives 0.78% (n = 360,000). inhibition, % at 4 µM. AID 602281, 2012. Perilipin-5 (Homo sapiens) + 1-acylglycerol-3-phosphate O-acyltransferase ABHD5 (Homo …;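 active = inhibition above the mean inhibition across every tested compound plus 3 SD, cut at about 22% in these data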;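 note: 0% = DMSO only wells and the 100% control is not disclosed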
Cardio protect = cardioprotection against H2O2-induced cell death, primary screen, uHTS, H9c2 cells, ATPLite luminescence; H9c2 cardiomyocytes, H2O2 injury protection, 2 h; actives 0.63% (n = 360,000); protection from H2O2 cell death, % at 20 µM;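 active = compounds giving at least 50% protection of heart cells from peroxide-induced death in the single-dose screen, raw or plate-pattern-corrected value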;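 note: 0% = DMSO wells with peroxide and 100% = DMSO wells without peroxide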
HGIII-sPLA2 inh = human group III sPLA2 inhibitors, primary screen, biochemical, QFRET, BODIPY PC-A2 liposome substrate; Group 3 secretory phospholipase A2 (Homo sapiens), Q9NZ20; QFRET BODIPY PC-A2 liposome hydrolysis, fluorescence; AID 743126, 2013; actives 0.56% (n = 370,000); inhibition, % at 12.2 µM;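 active = inhibition above mean plus 3 SD of compounds lying within the high and low control bounds, cut at about 19% in these data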;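 note: 0% = median of test compound wells and 100% = no enzyme DMSO wells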
Rtt109 HAT inh = inhibitors of C. albicans Rtt109/Vps75 HAT, primary screen, biochemical, ThioGlo CoA-SH fluorescence, plate reader; Histone acetyltransferase RTT109 (Candida albicans (strain SC5314 / ATCC MYA-2876)), …; actives 0.16% (n = 330,000); inhibition, % at 34.9 µM; purified Rtt109/Vps75, 4 h;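 active = inhibition of at least 50% in every replicate; inconclusive = best replicate reaches 50% inhibition but some replicates fall short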
Target sequence (Q5AAJ8 whole entry, looked up): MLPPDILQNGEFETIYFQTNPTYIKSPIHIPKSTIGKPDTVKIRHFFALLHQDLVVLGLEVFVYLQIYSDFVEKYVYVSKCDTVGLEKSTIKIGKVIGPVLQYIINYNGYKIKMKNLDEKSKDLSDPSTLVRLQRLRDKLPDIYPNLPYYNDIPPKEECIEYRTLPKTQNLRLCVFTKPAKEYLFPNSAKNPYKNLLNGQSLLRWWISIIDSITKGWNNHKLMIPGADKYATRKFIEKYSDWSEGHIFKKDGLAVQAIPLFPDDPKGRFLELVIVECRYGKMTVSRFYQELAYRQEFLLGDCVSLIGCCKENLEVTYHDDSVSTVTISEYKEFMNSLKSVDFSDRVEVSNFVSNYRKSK
DAGLB inh = DAGLB lipase inhibitors, primary screen, biochemical, fluorescence, HTS | HEK293T DAGLB membrane lysate, EnzChek fluorogenic substrate | inhibition, % at 5.17 µM | actives 0.059% (n = 340,000) | AID 504411, 2011; in the data active = inhibition above about 34%;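 note: 0% = enzyme with vehicle and 100% = wells lacking enzyme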
Myeloid diff 2 = induction of myeloid progenitor differentiation, primary screen, cell-based, flow cytometry, MLPCN library. calls only at 10 µM. actives 1% (n = 360,000). AID 624256, 2012. ER-HoxA9 myeloid progenitors, lysozyme-GFP differentiation;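 active = normalized GFP-positive differentiation at or above the plate's own cutoff, the solvent-only control mean plus 3 SD; inconclusive = no clear call, values can overlap the other calls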;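 note: cells exposed to compound for four days before flow analysis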
ABHD5 PLIN5 conf = ABHD5-PLIN5 interaction inhibitors, confirmation, biochemical, luminescence. shares compounds with ABHD5 PLIN5 PPI. inhibition, % at 4 µM. actives 67% (n = 2,200); in the data active = inhibition above about 23%;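 note: 0% = DMSO vehicle wells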
HNF4 split-luc = HNF4 dimerization inhibitors, counter-screen for ABHD5-PLIN5 interaction inhibitor project, biochemical, split-luciferase complementation, luminescence. shares compounds with ABHD5 PLIN5 PPI. inhibition, % at 4 µM. actives 77% (n = 2,200);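 active = mean inhibition across replicate wells exceeding the computed hit threshold, cut at about 13% in these data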;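 note: light from luciferase halves that rejoin when HNF4 fusion proteins dimerize; 0% = DMSO only wells and the 100% control is not given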
* = called active by the depositor; i = inactive; ? = inconclusive; / = no result given; + = active, no number. Sampled rows, rich in hits. Any-hit rate of the full collection: about 2.9%.

SMILES	ABHD5 PLIN5 PPI	Cardio protect	HGIII-sPLA2 inh	Rtt109 HAT inh	DAGLB inh	Myeloid diff 2	ABHD5 PLIN5 conf	HNF4 split-luc
CN(C)c1ccc(C=C2C=C(c3ccccc3)OC2=O)cc1	0	-16	8	/	31	i	/	/
CC1(C)c2ccccc2N2CC(=O)NC21/C=C/c1ccco1 (stereo unspecified)	27*	9	-6	16	5	i	19	21*
Cc1nnnn1/C(=C\c1ccccc1)C(=O)OCC(=O)NC1CCCCC1	25*	4	7	0	-4	i	55*	62*
Cc1nonc1OCCNc1ccc([N+](=O)[O-])cc1[N+](=O)[O-]	5	3	13	27	-1	i	/	/
COc1ccc(/C(O)=C2\C(=O)C(=O)N(Cc3ccco3)C2c2cc(OC)ccc2OC)cc1 (stereo unspecified)	29*	10	-4	13	1	i	4	2
Clc1ccccc1Cn1nnc2c(NCCN3CCOCC3)ncnc21	-7	5	3	-2	2	i	/	/
Cc1ccc(-c2n[nH]c(=O)c3ccccc23)c(C)c1	-2	-5	-8	-6	-3	i	/	/
O=C(O)c1cccc(-n2sc3ccccc3c2=O)c1	109*	78*	8	178*	1	i	97*	120*
Cc1c(NS(=O)(=O)c2cccc(C(=O)NCc3ccco3)c2)c(=O)n(-c2ccccc2)n1C	25*	6	5	0	1	i	12	14*
C=C1C(=O)[C@]23C[C@H]1CCC2[C@]1(C)CCC[C@@](C)(C(=O)O)C1C[C@@H]3O (stereo partly specified)	51*	-15	3	/	/	?	46*	102*
COc1ccc(N2CCN(C(c3cccs3)C(C)NC(=O)c3ccco3)CC2)cc1 (stereo unspecified)	-7	4	9	-12	-1	i	/	/
CS(=O)(=O)c1nc(-c2ccccc2)cc(C(F)(F)F)n1	63*	-38	1	7	-18	?	88*	104*
CN(C)CCCNC(=O)/C(=C\c1ccc(-c2ccc(Br)cc2)o1)NC(=O)c1ccccc1	24*	-19	-11	?	5	+	14	4
Nc1nc(Sc2ccc([N+](=O)[O-])c3nonc23)c2[nH]cnc2n1	53*	-20	11	-1	6	/	83*	110*
Cc1ccc2nc(SC(C)C(=O)NCc3ccc4c(c3)OCO4)[nH]c2c1 (stereo unspecified)	-4	0	-11	-3	0	i	/	/
Oc1cccc(C=NCc2ccccc2)c1O	0	30	7	-5	3	i	/	/
CCN(CC)S(=O)(=O)c1ccc2nnn(OCC(=O)Nc3cccc(C#N)c3)c2c1	-2	-2	-28	-10	-3	i	/	/
O=C(/C=C/c1ccccc1)c1ccc2c(c1)OCCCCO2	24*	-22	5	-13	-14	i	53*	43*
Cc1sc(NC(=S)NC(=O)c2ccccc2)c(C#N)c1C	-8	-17	4	-4	-4	i	/	/
COc1cccc(/C=C/C(=O)c2ccc(NC3=NCCCS3)cc2)c1	45*	4	-9	-5	-1	i	74*	63*
CC(=O)Nc1ccc(C2=NNC(=Nc3ccc(S(=O)(=O)N4CCOCC4)cc3)SC2)cc1	75*	3	-8	0	-12	i	59*	79*
CCOc1ccc2ccccc2c1CNCCc1ccc(S(N)(=O)=O)cc1	10	6	-21	-5	2	i	/	/
CCOC(=O)c1c(-c2ccccc2)csc1NC(=O)C1CCCO1 (stereo unspecified)	-7	-2	7	13	-15	i	/	/
CCOC(=O)N1CCc2c(sc(NC(=O)c3ccc(S(=O)(=O)N4CCCC4)cc3)c2C#N)C1	9	-8	-26	14	9	i	/	/
CCCCN(C)c1nc(-c2ccco2)c2c(c1C#N)CC(C)(C)OC2	28*	4	-7	-18	0	i	54*	79*
SMILES	ABHD5 PLIN5 PPI	Cardio protect	HGIII-sPLA2 inh	Rtt109 HAT inh	DAGLB inh	Myeloid diff 2	ABHD5 PLIN5 conf	HNF4 split-luc
CCNc1nc(C)nc2c1cnn2C	2	-1	3	-12	0	i	/	/
CC1(C(=O)NCC2CC2)CCN1C(=O)C/C=C/c1ccccc1 (stereo unspecified)	-2	-3	0	/	/	i	/	/
C=CCNc1oc(-c2cccc(Cl)c2)nc1C#N	24*	-4	0	0	-6	i	47*	41*
CC1CC(C)CN(C(=O)C2CCC(CNS(=O)(=O)c3ccccc3)CC2)C1 (stereo unspecified)	0	7	-18	4	-1	i	/	/
O=C(O)c1ccccc1Nc1cc(Cl)c2nonc2c1[N+](=O)[O-]	29*	14	6	12	7	i	80*	95*
CCOC(=O)c1ccc(N2C(=O)C(O)=C(C(C)=O)C2c2ccccn2)cc1 (stereo unspecified)	-7	-2	-4	-2	2	i	/	/
CN(C)CCCN(C(=O)CCOc1ccccc1)c1nc2c(F)cccc2s1	28*	-26	-6	98*	3	?	13	92*
CCOc1ccc(/C=C(\C#N)C(=O)NCC2CCCO2)cc1OCC (stereo unspecified)	-5	2	-3	7	-2	i	/	/
CCN(CCCc1ccccc1)CCCc1ccccc1	38*	5	-3	-5	0	i	74*	33*
CC(=O)Nc1ccc2c(=O)n(-c3ccccc3)sc2c1	79*	-29	6	/	2	i	69*	117*
CC1(C)CC(N=c2cc(-c3ccccc3)oc3ccc(Cl)cc23)CC(C)(C)N1	29*	-37	-9	39	2	?	6	10
COc1ccc(C(=O)/C=C/c2ccccc2)c(O)c1	30*	-10	-5	-5	-8	i	66*	47*
